Common to all, as to assay: DAPPL (digital affinity profiling via proximity ligation, sequencing); 10 mM Tris-HCl pH 7.5, 50 mM NaCl, 1 mM DTT, 4% glycerol, room temperature, 30 min; GST-TFs on glutathione beads, 16-mer random dsDNA library, 0.1% formaldehyde crosslink after washing; high values mean tight binding
One test deals with T1, FEV (Homo sapiens, UniProt Q99581 1-238).
T1 sequence: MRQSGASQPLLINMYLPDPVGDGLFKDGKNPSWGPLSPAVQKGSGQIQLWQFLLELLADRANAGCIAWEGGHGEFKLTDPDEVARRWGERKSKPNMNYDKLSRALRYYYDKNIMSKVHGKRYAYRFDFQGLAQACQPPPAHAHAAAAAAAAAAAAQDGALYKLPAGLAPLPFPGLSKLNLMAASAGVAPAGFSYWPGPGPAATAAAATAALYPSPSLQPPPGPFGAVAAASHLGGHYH
Particulars: protein: recombinant; tags: N-terminal GST; dsDNA, one strand shown. Put shortly: (§1)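 Each value of binding signal is a hexamer's read frequency for a factor divided by the same hexamer's frequency in the tag-only sample. Barcoded, bead-captured GST fusions of human transcription factors made in yeast were pooled with that sample and incubated with 200 nmole of a random double-stranded 16-mer DNA library in Tris/NaCl/DTT/glycerol buffer at room temperature for 30 min. Washing, 0.1% formaldehyde crosslinking, proximity ligation, PCR and Illumina NextSeq500 sequencing followed.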

Another test has as its target ETV5 (Homo sapiens, UniProt P41161 1-510). Particulars: protein: recombinant; tags: N-terminal GST; dsDNA, one strand shown. Put shortly: as §1
For the next test, the target named is HSF1 (Homo sapiens, UniProt Q00613 1-529). The following applies: protein: recombinant; tags: N-terminal GST; chain copies: 3; dsDNA, one strand shown. Put shortly:
as §1

A further test deals with T2, SPIC (Homo sapiens, UniProt Q8N5J4 1-248).
T2 sequence: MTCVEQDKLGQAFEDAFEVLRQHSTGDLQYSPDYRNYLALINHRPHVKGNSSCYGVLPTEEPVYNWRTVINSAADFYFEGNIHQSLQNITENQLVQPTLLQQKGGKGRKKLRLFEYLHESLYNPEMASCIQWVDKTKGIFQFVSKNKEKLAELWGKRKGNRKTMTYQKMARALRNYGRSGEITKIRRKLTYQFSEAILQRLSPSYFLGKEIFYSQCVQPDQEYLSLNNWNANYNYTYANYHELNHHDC
Particulars: protein: recombinant; tags: N-terminal GST; dsDNA, one strand shown. Put shortly: as §1

The next test has as its target ELF4 (Homo sapiens, UniProt Q99607 1-663). Particulars: protein: recombinant; tags: N-terminal GST; dsDNA, one strand shown. The gist of the method:
as §1

The target of a further test is T3, ELK4 (Homo sapiens, UniProt P28324-2 1-405).
T3 sequence: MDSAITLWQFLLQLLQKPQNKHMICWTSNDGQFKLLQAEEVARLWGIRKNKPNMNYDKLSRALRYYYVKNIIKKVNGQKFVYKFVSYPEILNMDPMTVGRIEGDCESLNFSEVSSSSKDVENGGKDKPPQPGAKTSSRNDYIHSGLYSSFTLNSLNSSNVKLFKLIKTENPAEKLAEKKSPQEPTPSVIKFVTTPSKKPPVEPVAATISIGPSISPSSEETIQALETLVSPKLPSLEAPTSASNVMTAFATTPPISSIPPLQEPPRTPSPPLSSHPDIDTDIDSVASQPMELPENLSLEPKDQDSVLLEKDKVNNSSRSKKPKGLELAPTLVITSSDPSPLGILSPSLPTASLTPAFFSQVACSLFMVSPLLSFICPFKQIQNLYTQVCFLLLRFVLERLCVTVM
Particulars: protein: recombinant; tags: N-terminal GST; dsDNA, one strand shown. Put shortly: as §1

The target in the next test is T4, ETV2 (Homo sapiens, UniProt O00321 1-342).
T4 sequence: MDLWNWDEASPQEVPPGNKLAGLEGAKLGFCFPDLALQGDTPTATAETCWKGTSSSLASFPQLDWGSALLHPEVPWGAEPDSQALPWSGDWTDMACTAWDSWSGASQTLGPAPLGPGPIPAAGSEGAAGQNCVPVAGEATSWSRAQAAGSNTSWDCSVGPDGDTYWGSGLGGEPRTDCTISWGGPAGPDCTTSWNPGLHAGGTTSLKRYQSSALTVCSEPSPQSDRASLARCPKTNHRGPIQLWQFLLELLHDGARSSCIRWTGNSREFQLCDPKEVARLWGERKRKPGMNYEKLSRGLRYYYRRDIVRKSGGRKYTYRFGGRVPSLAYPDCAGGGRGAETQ
The following applies: protein: recombinant; tags: N-terminal GST; dsDNA, one strand shown. The gist of the method: as §1

The target in a further test is T5, ELF3 (Homo sapiens, UniProt P78545 1-371).
T5 sequence: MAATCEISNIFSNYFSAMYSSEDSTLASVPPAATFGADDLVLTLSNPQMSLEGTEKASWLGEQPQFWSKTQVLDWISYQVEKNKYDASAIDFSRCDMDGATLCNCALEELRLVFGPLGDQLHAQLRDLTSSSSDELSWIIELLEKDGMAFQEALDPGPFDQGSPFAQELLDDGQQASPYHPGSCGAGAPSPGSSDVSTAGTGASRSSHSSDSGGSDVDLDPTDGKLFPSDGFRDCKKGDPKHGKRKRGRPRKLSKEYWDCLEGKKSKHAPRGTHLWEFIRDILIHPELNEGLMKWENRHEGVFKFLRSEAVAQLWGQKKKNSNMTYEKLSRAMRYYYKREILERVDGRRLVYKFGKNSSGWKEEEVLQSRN
The following applies: protein: recombinant; tags: N-terminal GST; dsDNA, one strand shown. The gist of the method:
as §1

A further test addresses CRX (Homo sapiens, UniProt O43186 1-299). Particulars: protein: recombinant; tags: N-terminal GST; dsDNA, one strand shown. The gist of the method:
as §1

Another test has as its target ETV1 (Homo sapiens, UniProt P50549 1-477). The following applies: protein: recombinant; tags: N-terminal GST; dsDNA, one strand shown. Put shortly: as §1
In another test the target is T6, ERF (Homo sapiens, UniProt P50548 1-548).
T6 sequence: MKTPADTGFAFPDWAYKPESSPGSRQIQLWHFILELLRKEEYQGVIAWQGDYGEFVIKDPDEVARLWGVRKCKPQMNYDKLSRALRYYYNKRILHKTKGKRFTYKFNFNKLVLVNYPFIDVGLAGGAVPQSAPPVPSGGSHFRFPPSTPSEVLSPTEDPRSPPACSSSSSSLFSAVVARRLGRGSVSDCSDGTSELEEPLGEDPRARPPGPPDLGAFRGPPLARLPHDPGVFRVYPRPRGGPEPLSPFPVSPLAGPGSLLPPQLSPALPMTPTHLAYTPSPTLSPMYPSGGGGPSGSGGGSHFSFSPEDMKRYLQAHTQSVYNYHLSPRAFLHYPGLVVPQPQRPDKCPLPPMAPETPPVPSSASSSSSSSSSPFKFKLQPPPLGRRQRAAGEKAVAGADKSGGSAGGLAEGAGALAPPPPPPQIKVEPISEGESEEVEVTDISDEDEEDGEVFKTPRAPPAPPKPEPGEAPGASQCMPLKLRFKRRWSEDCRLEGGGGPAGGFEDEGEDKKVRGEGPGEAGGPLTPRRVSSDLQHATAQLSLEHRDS
The following applies: protein: recombinant; tags: N-terminal GST; dsDNA, one strand shown. The gist of the method:
as §1

The next test deals with T7, ETV3L (Homo sapiens, UniProt Q6ZN32 1-361).
T7 sequence: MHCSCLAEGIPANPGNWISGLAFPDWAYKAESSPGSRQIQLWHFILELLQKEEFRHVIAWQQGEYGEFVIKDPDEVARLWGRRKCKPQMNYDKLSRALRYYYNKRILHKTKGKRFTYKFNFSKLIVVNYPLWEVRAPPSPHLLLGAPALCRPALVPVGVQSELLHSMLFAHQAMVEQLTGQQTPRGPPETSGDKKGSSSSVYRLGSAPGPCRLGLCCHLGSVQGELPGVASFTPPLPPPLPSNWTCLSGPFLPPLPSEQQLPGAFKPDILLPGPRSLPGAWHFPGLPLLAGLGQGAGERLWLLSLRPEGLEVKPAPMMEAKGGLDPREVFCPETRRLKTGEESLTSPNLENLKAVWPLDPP
The following applies: protein: recombinant; tags: N-terminal GST; dsDNA, one strand shown. Put shortly:
as §1

The target in a further test is T8, ETS2 (Homo sapiens, UniProt P15036 1-469).
T8 sequence: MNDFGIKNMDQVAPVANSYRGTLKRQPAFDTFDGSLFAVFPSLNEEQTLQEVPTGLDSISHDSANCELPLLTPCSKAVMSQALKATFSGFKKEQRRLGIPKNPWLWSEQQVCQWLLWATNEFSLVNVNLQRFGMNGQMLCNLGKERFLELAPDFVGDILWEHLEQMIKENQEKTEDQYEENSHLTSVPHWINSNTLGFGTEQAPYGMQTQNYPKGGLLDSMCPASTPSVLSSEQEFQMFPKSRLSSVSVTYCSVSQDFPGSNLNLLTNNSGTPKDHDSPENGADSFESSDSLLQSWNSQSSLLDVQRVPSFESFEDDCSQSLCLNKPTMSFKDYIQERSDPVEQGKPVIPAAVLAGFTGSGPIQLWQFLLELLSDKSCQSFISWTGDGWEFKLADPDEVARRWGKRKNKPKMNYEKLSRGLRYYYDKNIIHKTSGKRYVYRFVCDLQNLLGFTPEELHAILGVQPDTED
Particulars: protein: recombinant; tags: N-terminal GST; dsDNA, one strand shown. Put shortly:
as §1

A further test has as its target T9, SPDEF (Homo sapiens, UniProt O95238 1-335).
T9 sequence: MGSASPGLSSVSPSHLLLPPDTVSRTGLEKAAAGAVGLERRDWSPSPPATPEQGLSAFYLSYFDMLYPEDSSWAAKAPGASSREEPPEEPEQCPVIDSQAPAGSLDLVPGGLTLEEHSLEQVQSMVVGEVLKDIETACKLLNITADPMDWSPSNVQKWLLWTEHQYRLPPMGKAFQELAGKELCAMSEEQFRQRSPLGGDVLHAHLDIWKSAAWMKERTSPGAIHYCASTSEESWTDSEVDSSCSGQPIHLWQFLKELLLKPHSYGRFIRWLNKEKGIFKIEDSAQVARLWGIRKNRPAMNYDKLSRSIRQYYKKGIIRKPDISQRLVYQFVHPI
The following applies: protein: recombinant; tags: N-terminal GST; dsDNA, one strand shown. The gist of the method: as §1

Another test addresses T10, ETV7 (Homo sapiens, UniProt Q9Y603 1-341).
T10 sequence: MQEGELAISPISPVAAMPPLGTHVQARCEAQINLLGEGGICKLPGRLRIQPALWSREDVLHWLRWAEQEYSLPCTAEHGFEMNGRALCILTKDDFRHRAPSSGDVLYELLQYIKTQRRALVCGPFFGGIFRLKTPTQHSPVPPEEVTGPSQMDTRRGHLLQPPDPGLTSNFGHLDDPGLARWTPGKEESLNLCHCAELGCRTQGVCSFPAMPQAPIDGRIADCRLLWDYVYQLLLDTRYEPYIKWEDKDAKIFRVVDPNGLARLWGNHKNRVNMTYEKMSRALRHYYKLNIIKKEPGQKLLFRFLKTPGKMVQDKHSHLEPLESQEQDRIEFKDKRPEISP
Particulars: protein: recombinant; tags: N-terminal GST; dsDNA, one strand shown. Put shortly: as §1

The target in a further test is T11, ELF5 (Homo sapiens, UniProt Q9UKW6-2 1-255).
T11 sequence: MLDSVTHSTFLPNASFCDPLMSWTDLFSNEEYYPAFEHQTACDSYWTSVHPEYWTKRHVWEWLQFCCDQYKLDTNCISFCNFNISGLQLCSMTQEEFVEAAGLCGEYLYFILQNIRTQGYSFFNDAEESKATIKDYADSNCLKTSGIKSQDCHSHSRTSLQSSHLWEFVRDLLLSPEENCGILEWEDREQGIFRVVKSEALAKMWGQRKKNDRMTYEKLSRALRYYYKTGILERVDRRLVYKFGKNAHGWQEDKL
The following applies: protein: recombinant; tags: N-terminal GST; dsDNA, one strand shown. Put shortly: as §1

A further test addresses T12, ETV3 (Homo sapiens, UniProt P41162-2 1-143).
T12 sequence: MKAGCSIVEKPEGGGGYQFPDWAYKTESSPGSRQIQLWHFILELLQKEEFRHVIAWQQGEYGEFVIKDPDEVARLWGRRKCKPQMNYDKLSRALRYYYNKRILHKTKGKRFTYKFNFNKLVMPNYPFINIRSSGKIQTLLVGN
Particulars: protein: recombinant; tags: N-terminal GST; dsDNA, one strand shown. The gist of the method:
as §1

A further test has as its target ETV6 (Homo sapiens, UniProt P41212 1-452). The following applies: protein: recombinant; tags: N-terminal GST; dsDNA, one strand shown. The gist of the method: as §1

Chain of ETV6 (P41212 whole entry): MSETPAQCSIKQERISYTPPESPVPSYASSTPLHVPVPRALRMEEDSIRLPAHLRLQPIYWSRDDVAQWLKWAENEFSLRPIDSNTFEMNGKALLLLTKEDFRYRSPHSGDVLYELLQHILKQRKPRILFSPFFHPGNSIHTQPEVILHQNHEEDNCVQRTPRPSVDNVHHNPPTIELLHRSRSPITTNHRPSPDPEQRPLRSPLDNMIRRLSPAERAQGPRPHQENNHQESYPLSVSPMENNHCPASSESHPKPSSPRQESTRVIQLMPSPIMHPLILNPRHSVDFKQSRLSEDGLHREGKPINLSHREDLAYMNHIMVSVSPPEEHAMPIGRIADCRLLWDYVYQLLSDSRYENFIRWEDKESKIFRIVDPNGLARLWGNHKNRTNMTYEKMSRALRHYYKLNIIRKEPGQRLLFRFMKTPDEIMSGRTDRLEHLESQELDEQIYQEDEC
Chain of ELF4 (Q99607 whole entry): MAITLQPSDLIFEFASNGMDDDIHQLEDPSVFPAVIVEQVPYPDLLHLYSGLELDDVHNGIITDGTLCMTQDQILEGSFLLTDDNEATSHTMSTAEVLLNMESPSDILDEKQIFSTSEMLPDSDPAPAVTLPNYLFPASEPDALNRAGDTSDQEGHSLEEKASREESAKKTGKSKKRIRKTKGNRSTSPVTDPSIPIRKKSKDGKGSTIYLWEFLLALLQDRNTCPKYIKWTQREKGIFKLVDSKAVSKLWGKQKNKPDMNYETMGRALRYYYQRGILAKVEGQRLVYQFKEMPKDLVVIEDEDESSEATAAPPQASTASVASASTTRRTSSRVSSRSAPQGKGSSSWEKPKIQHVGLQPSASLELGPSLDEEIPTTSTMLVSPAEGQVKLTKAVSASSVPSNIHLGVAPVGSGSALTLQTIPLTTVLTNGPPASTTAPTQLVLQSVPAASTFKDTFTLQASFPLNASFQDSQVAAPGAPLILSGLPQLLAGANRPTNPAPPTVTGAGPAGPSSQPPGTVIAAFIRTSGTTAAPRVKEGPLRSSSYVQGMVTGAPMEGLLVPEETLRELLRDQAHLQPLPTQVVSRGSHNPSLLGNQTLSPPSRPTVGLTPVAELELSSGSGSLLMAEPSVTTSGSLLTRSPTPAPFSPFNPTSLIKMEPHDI
Chain of ETV1 (P50549 whole entry): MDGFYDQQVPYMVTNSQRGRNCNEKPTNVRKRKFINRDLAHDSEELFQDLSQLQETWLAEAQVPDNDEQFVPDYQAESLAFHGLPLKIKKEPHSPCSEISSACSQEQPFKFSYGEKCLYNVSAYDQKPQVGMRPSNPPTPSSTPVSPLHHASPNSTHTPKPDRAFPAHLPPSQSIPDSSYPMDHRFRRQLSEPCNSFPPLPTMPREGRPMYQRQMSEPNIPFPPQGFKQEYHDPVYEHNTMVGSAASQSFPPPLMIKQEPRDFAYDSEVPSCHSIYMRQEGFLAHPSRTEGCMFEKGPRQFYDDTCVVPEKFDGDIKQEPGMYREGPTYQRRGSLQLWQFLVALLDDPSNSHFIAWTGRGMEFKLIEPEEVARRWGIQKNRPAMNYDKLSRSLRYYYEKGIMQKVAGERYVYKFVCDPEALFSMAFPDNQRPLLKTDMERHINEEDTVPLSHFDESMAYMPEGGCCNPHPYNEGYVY
Chain of HSF1 (Q00613 whole entry): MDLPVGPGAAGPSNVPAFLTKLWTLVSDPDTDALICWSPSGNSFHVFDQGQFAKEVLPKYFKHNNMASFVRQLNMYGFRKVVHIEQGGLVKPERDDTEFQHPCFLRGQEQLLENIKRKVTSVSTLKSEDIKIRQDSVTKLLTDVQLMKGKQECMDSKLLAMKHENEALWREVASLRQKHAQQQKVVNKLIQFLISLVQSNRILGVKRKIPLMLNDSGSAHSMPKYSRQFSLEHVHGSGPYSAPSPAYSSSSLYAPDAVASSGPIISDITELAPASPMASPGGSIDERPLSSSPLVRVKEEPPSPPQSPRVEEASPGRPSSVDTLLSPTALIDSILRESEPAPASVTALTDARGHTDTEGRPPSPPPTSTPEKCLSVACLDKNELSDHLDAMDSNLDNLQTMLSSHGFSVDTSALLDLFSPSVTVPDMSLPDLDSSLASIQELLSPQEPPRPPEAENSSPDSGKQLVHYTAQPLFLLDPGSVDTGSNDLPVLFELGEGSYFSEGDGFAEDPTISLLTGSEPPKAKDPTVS
Chain of CRX (O43186 whole entry): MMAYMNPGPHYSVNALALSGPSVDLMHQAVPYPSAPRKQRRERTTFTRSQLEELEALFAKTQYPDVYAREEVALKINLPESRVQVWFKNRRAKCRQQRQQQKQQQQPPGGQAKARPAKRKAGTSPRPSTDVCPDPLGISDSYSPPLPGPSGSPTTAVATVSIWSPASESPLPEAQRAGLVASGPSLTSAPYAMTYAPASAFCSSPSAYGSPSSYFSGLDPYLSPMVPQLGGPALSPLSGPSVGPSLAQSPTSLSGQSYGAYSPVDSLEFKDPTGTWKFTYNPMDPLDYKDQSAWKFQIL
Chain of ETV5 (P41161 whole entry): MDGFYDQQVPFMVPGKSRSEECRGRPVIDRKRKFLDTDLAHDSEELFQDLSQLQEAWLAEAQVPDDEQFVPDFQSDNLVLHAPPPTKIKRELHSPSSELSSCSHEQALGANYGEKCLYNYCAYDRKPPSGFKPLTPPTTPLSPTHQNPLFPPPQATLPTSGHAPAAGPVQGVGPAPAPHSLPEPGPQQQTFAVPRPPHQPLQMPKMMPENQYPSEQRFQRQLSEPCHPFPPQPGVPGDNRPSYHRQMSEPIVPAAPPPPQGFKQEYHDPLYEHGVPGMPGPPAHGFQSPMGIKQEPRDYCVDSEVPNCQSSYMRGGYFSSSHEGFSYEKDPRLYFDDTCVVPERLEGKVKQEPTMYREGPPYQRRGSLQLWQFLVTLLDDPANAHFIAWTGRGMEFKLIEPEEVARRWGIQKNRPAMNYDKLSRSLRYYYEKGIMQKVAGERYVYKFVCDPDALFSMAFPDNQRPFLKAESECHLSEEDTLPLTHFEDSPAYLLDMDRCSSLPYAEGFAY

For ATCGAT, the binding signal in the test with FEV is 1.02 fold enrichment (6-mer frequency, TF over GST control); in the test with ETV5, 1.17 fold enrichment (6-mer frequency, TF over GST control); with HSF1, 1.26 fold enrichment (6-mer frequency, TF over GST control); with SPIC, 1.2 fold enrichment (6-mer frequency, TF over GST control); in the test with ELF4, 1.17 fold enrichment (6-mer frequency, TF over GST control); with ELK4 it was 1.23 fold enrichment (6-mer frequency, TF over GST control). Moreover, the binding signal in the test with ETV2 is 1.08 fold enrichment (6-mer frequency, TF over GST control); with ELF3 it was 1.19 fold enrichment (6-mer frequency, TF over GST control); with CRX it was 1.25 fold enrichment (6-mer frequency, TF over GST control); with ETV1, 1.07 fold enrichment (6-mer frequency, TF over GST control); with ERF it was 1.13 fold enrichment (6-mer frequency, TF over GST control); with ETV3L, 1.17 fold enrichment (6-mer frequency, TF over GST control). The binding signal with ETS2 was 1.1 fold enrichment (6-mer frequency, TF over GST control); with SPDEF, 1.09 fold enrichment (6-mer frequency, TF over GST control); in the test with ETV7, 1.11 fold enrichment (6-mer frequency, TF over GST control); in the test with ELF5, 1.09 fold enrichment (6-mer frequency, TF over GST control); with ETV3, 1.15 fold enrichment (6-mer frequency, TF over GST control); in the test with ETV6, 1.11 fold enrichment (6-mer frequency, TF over GST control).
